From publication PMC7862700, “An all-to-all approach to the identification of sequence-specific readers for epigenetic DNA modifications on cytosine”

Experiments:
Assay in all cases: DAPPL (digital affinity profiling via proximity ligation, sequencing); 10 mM Tris-HCl pH 7.5, 50 mM NaCl, 1 mM DTT, 4% glycerol, room temperature, 30 min; GST-TFs on glutathione beads, 16-mer random dsDNA library, 0.1% formaldehyde crosslink after washing; high values mean tight binding
Conditions in all cases: protein: recombinant; tags: N-terminal GST; dsDNA, one strand shown
FLI1 = target: T1, FLI1 (Homo sapiens, UniProt Q01543 1-452)
T1 sequence: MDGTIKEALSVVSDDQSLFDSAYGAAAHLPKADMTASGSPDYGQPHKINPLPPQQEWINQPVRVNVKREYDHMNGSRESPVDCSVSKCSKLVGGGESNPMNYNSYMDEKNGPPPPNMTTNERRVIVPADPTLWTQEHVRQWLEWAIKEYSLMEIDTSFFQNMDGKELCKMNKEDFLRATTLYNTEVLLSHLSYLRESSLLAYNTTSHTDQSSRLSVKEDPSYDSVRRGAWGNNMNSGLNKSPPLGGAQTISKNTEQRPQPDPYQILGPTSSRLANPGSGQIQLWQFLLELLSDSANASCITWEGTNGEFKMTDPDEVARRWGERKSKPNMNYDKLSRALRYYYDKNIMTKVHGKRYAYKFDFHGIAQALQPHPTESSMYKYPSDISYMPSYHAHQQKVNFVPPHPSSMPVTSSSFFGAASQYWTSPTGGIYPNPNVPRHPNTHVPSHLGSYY
Outline: (§1)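 The binding signal reported is, for every hexamer, its read frequency for a factor over its read frequency for the tag-only sample. Reads came from pools of yeast-expressed, GST-fused human transcription factors on glutathione beads, barcoded with DNA and mixed with that sample, which were incubated with 200 nmole of a random double-stranded 16-mer DNA library in Tris/NaCl/DTT/glycerol buffer at room temperature for 30 min. After washing, the pools were crosslinked with 0.1% formaldehyde, proximity-ligated with BsaI/T4 ligase for 1 h at 37 °C, PCR-amplified and sequenced on an Illumina NextSeq500.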

ELK1 = target: T2, ELK1 (Homo sapiens, UniProt P19419 1-428)
T2 sequence: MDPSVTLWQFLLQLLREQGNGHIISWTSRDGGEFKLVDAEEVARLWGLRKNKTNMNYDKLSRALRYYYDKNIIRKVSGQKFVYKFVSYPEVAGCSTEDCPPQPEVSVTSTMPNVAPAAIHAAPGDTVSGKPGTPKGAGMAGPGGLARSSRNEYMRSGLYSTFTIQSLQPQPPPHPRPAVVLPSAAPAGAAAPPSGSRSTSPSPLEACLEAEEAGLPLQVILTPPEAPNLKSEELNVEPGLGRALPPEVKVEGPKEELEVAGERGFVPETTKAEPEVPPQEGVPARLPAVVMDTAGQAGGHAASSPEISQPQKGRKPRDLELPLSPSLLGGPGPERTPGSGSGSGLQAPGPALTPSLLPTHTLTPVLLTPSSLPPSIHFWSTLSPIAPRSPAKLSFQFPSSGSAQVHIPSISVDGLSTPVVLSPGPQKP
Outline: as §1

GABPA = target: T3, GABPA (Homo sapiens, UniProt Q06546 1-454)
T3 sequence: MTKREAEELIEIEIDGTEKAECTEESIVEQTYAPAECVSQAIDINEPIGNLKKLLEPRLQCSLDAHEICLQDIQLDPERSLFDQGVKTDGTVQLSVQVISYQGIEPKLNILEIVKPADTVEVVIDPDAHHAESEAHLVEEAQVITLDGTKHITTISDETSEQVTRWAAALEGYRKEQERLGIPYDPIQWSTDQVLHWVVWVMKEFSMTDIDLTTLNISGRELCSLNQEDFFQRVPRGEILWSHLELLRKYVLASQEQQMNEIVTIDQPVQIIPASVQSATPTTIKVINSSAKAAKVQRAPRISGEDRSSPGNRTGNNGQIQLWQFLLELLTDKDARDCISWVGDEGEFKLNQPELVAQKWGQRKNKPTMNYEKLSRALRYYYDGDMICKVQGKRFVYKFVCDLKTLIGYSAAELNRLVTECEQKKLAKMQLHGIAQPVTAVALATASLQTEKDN
Outline: as §1

ERG = target: T4, ERG (Homo sapiens, UniProt P11308 1-479)
T4 sequence: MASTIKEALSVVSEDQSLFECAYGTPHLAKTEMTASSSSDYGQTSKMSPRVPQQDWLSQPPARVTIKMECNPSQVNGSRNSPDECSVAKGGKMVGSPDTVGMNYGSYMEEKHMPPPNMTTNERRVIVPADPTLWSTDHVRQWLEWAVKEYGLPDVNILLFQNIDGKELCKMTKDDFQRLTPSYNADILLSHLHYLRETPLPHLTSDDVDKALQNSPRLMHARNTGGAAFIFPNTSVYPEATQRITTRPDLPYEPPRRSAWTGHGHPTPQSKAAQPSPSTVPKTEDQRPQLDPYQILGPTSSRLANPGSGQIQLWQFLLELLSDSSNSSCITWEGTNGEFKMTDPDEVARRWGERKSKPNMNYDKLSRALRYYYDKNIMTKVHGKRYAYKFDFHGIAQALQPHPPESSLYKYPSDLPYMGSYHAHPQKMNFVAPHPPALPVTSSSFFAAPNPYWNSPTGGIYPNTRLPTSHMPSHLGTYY
Outline: as §1

ELF1 = ELF1 (Homo sapiens, UniProt P32519 1-619)
Chain of ELF1 (P32519 whole entry): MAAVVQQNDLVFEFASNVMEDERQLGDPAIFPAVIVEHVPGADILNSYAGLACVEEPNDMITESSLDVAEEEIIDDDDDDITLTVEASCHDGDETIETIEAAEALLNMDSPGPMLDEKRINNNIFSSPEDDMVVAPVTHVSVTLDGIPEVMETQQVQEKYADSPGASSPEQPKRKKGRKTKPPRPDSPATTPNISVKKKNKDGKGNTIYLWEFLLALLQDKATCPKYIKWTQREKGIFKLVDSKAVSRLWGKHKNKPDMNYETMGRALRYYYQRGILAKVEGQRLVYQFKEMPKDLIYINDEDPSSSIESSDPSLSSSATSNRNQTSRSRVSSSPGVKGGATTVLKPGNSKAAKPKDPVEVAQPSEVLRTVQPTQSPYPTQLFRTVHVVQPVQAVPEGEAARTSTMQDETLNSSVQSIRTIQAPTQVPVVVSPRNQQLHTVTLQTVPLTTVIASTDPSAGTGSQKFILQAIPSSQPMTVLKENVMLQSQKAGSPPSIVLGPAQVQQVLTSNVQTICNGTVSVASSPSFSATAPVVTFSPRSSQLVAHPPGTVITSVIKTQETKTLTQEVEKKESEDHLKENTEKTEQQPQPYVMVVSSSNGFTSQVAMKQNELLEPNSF
Outline: as §1

EHF = target: T5, EHF (Homo sapiens, UniProt Q9NZC4 1-300)
T5 sequence: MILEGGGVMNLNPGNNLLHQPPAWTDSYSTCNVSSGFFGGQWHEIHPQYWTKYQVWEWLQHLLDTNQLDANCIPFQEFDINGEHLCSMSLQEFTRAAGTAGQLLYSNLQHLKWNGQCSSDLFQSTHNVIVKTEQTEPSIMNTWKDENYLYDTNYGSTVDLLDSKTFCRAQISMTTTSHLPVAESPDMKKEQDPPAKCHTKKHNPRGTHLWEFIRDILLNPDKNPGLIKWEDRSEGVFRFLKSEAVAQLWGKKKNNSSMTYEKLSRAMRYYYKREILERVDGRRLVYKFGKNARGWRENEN
Outline: as §1

SPI1 = SPI1 (Homo sapiens, UniProt P17947 1-270)
Outline: as §1

SPIB = SPIB (Homo sapiens, UniProt Q01892 1-262)
Chain of SPIB (Q01892 whole entry): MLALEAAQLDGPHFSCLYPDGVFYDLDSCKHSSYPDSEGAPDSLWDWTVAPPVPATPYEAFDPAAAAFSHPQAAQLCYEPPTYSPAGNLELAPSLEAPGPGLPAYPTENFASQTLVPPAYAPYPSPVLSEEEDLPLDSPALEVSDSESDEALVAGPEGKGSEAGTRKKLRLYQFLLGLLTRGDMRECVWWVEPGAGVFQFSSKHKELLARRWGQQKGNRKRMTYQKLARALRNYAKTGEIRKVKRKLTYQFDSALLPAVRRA
Outline: as §1

ELK3 = target: T6, ELK3 (Homo sapiens, UniProt P41970 1-407)
T6 sequence: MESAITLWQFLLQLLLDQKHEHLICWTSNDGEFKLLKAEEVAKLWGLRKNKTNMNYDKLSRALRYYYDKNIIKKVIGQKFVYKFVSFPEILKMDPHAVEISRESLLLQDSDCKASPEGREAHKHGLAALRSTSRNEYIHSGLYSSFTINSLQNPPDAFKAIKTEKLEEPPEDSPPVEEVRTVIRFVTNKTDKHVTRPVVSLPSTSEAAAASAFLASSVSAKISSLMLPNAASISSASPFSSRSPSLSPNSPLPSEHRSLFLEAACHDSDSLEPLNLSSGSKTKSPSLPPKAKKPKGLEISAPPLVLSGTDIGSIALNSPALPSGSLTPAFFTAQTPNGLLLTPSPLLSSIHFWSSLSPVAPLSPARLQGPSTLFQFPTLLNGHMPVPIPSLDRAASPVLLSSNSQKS
Outline: as §1

Row | Sequence | binding signal (FLI1) | binding signal (ELK1) | binding signal (GABPA) | binding signal (ERG) | binding signal (ELF1) | binding signal (EHF) | binding signal (SPI1) | binding signal (SPIB) | binding signal (ELK3)
1 | TGCCGA | 1.07 fold enrichment (6-mer frequency, TF over GST control) | 1.25 fold enrichment (6-mer frequency, TF over GST control) | 1.21 fold enrichment (6-mer frequency, TF over GST control) | 1.1 fold enrichment (6-mer frequency, TF over GST control) | 1.03 fold enrichment (6-mer frequency, TF over GST control) | 1.24 fold enrichment (6-mer frequency, TF over GST control) | 1.2 fold enrichment (6-mer frequency, TF over GST control) | 1.18 fold enrichment (6-mer frequency, TF over GST control) | 1.1 fold enrichment (6-mer frequency, TF over GST control)
2 | TGCATA | 1.08 fold enrichment (6-mer frequency, TF over GST control) | 1.11 fold enrichment (6-mer frequency, TF over GST control) | 1.13 fold enrichment (6-mer frequency, TF over GST control) | 1.11 fold enrichment (6-mer frequency, TF over GST control) | 1.06 fold enrichment (6-mer frequency, TF over GST control) | 1.16 fold enrichment (6-mer frequency, TF over GST control) | 1.15 fold enrichment (6-mer frequency, TF over GST control) | 1.11 fold enrichment (6-mer frequency, TF over GST control) | 1.15 fold enrichment (6-mer frequency, TF over GST control)
3 | ATCTCA | 1.17 fold enrichment (6-mer frequency, TF over GST control) | 1.18 fold enrichment (6-mer frequency, TF over GST control) | 1.15 fold enrichment (6-mer frequency, TF over GST control) | 1.11 fold enrichment (6-mer frequency, TF over GST control) | 1.2 fold enrichment (6-mer frequency, TF over GST control) | 1.25 fold enrichment (6-mer frequency, TF over GST control) | 1.12 fold enrichment (6-mer frequency, TF over GST control) | 1.19 fold enrichment (6-mer frequency, TF over GST control) | 1.18 fold enrichment (6-mer frequency, TF over GST control)
4 | ACAAAC | 1.15 fold enrichment (6-mer frequency, TF over GST control) | 1.15 fold enrichment (6-mer frequency, TF over GST control) | 1.14 fold enrichment (6-mer frequency, TF over GST control) | 1.16 fold enrichment (6-mer frequency, TF over GST control) | 1.12 fold enrichment (6-mer frequency, TF over GST control) | 1.15 fold enrichment (6-mer frequency, TF over GST control) | 1.11 fold enrichment (6-mer frequency, TF over GST control) | 1.11 fold enrichment (6-mer frequency, TF over GST control) | 1.17 fold enrichment (6-mer frequency, TF over GST control)
5 | CCGTCA | 1.24 fold enrichment (6-mer frequency, TF over GST control) | 1.3 fold enrichment (6-mer frequency, TF over GST control) | 1.19 fold enrichment (6-mer frequency, TF over GST control) | 1.31 fold enrichment (6-mer frequency, TF over GST control) | 1.28 fold enrichment (6-mer frequency, TF over GST control) | 1.16 fold enrichment (6-mer frequency, TF over GST control) | 1.18 fold enrichment (6-mer frequency, TF over GST control) | 1.2 fold enrichment (6-mer frequency, TF over GST control) | 1.15 fold enrichment (6-mer frequency, TF over GST control)
6 | TTGTCC | 1.47 fold enrichment (6-mer frequency, TF over GST control) | 1.32 fold enrichment (6-mer frequency, TF over GST control) | 1.41 fold enrichment (6-mer frequency, TF over GST control) | 1.4 fold enrichment (6-mer frequency, TF over GST control) | 1.3 fold enrichment (6-mer frequency, TF over GST control) | 1.31 fold enrichment (6-mer frequency, TF over GST control) | 1.17 fold enrichment (6-mer frequency, TF over GST control) | 1.34 fold enrichment (6-mer frequency, TF over GST control) | 1.43 fold enrichment (6-mer frequency, TF over GST control)
7 | TTCCCC | 1.74 fold enrichment (6-mer frequency, TF over GST control) | 1.58 fold enrichment (6-mer frequency, TF over GST control) | 1.71 fold enrichment (6-mer frequency, TF over GST control) | 1.67 fold enrichment (6-mer frequency, TF over GST control) | 1.72 fold enrichment (6-mer frequency, TF over GST control) | 1.68 fold enrichment (6-mer frequency, TF over GST control) | 2.54 fold enrichment (6-mer frequency, TF over GST control) | 1.66 fold enrichment (6-mer frequency, TF over GST control) | 1.61 fold enrichment (6-mer frequency, TF over GST control)
